The results in this text go back to PubChem BioAssay.

In general, inhibition refers to the change of the read-out against control, counted positive when it falls.

Structures are written as SMILES. For some of these results: Measured potencies and affinities stand elsewhere. Calls of active or inactive are those of the source.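 The calls were made as follows, unless noted: active = calcium signal rise above buffer-control mean plus 5 SD in both duplicates, and also a hit in the primary screen; inactive = the rest.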

Assay [1] relates to TRPC4 beta (transient receptor potential cation channel C4), mouse. In words: activators of mouse TRPC4 channel, confirmation, cell-based, Fluo4 calcium, HEK293 TRPC4beta/mu-opioid, duplicates, 10 µM (AID 2426;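 active = fluorescence ratio normalized to control raised more than 50% in primary screen plus both repeat runs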). The following applies: Fluo4 calcium fluorescence, at 10 µM; active compounds read high.
Assay [2] relates to transient receptor potential cation channel C4 beta (TRPC4), mouse. In words: activators of mouse TRPC4 channel, confirmation, cell-based, second round, Fluo4, HEK293 TRPC4beta/mu-opioid, 1 µM (AID 2461;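 active = primary screen active and over 50% activation in each of two duplicate runs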). Conditions: Fluo4 calcium fluorescence, at 1 µM; active compounds read high.
Assay [3] deals with TRPC4 (transient receptor potential cation channel C4 beta), mouse. In words: positive allosteric modulators of mouse TRPC4, confirmation, cell-based, second round, Fluo-4, HEK293 TRPC4beta/mu-opioid, 1 µM (AID 2554;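 active = primary screen hit whose fluorescence ratio, in both repeats, exceeds the weak agonist control mean by 3 SD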). Conditions: DAMGO EC20, Fluo-4 calcium flux, at 1 µM; active compounds read high. (A change in cytosolic calcium serves as a functional read-out for many receptors and channels.)

Assay [4] deals with TRPC4 beta (transient receptor potential cation channel C4), mouse. As to the kind of experiment: positive allosteric modulators of mouse TRPC4, confirmation, cell-based, Fluo-4, HEK293 TRPC4beta/mu-opioid (AID 2555;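 active = primary screen hit whose calcium fluorescence ratio, in both repeats, exceeds the weak agonist control mean by 3 SD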). Conditions: DAMGO EC20, Fluo-4 calcium flux, at 10 µM; active compounds read high.
The target of assay [5] is Short transient receptor potential channel 4 (Mus musculus) (UniProt Q9QUQ5). As to the kind of experiment: inhibitors of mouse TRPC4 channel, confirmation, cell-based, Fluo4, HEK293 TRPC4beta/mu-opioid (AID 2636;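 active = calcium signal cut by more than 3 SD below the full-agonist control yet still positive, in both repeats and the earlier primary screen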). The following applies: DAMGO, Fluo4 calcium flux, at 10 µM; active compounds read high.
Short transient receptor potential channel 4 (Mus musculus), sequence (Q9QUQ5 whole entry, looked up): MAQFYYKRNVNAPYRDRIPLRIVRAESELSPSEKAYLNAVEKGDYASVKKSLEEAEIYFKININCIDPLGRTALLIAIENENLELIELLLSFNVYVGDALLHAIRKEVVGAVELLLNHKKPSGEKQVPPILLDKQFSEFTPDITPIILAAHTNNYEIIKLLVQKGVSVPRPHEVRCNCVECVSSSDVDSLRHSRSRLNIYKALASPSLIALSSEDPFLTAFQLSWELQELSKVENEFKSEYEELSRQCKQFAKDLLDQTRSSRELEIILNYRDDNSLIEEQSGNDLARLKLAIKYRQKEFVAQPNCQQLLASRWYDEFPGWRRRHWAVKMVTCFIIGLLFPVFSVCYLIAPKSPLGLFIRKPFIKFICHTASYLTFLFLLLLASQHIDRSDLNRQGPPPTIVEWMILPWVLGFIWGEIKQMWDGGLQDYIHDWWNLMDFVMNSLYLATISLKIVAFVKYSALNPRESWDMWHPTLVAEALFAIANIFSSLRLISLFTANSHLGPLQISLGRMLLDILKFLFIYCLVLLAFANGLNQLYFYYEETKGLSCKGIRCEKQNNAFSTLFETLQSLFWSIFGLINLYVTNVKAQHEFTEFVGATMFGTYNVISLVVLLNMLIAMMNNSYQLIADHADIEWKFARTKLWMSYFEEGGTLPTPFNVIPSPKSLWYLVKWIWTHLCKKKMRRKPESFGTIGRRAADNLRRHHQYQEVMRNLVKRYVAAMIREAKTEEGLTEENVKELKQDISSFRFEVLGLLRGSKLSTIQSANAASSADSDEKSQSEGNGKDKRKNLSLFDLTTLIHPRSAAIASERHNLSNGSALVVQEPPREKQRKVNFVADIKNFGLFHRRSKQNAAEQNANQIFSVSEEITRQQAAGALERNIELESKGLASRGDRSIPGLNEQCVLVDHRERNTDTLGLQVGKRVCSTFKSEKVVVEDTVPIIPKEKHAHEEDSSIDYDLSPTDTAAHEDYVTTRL
The target is the same in assay [6]. As to the kind of experiment: inhibitors of mouse TRPC4 channel, confirmation, cell-based, second round, Fluo4, HEK293 TRPC4beta/mu-opioid, 1 µM (AID 2637;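 active = calcium signal ratio cut to more than 3 SD under the fully stimulated control mean yet still positive, in both repeats and the primary screen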). Conditions: Fluo4 calcium flux, DAMGO, at 1 µM; active compounds read high.
Assay [7] shares this target. As to the kind of experiment: mouse TRPC4 channel activators, dose response, cell-based, HEK293 TRPC4/mu-opioid, Fluo-4 calcium (AID 434937;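 active = primary screen activator hit with a dose response curve and TRPC4 channel activation at any tested dose; inactive = no activation, no dose response, or not a primary hit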).
For assay [8] the target is unchanged. In words: TRPC4 positive allosteric modulators, dose response, cell-based, HEK293 TRPC4/mu-opioid, Fluo-4 calcium, EC20 DAMGO (AID 434941;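 active = earlier screen potentiator hit that boosts the TRPC4 ion channel at some dose, with a dose response; inactive = no potentiation, no dose response, or not a prior hit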;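 also: calcium entry triggered by an EC20 dose of DAMGO at the co-expressed mu-opioid receptor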).
Assay [9] has the same target. As to the kind of experiment: mouse TRPC4 channel inhibitors, dose response, cell-based, HEK293 TRPC4/mu-opioid, Fluo-4 calcium (AID 434942;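 active = primary screen inhibitor hit that blocks the TRPC4 channel at some tested dose, yielding a dose curve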).
The target in assay [10] is Short transient receptor potential channel 6 (Mus musculus) (UniProt Q61143). In words: inhibition of mouse TRPC6 channel, confirmation, selectivity assay for TRPC4 inhibitor project, cell-based, HEK293, membrane potential dye, duplicate (AID 434948;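 active = active in primary screen and both duplicates, each dropping signal beyond three positive-control SD with fluorescence still positive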). The following applies: HEK293 TRPC6, membrane potential dye fluorescence, at 10 µM, stimulated with maximal-effect acetylcholine; active compounds read high.
Short transient receptor potential channel 6 (Mus musculus), sequence (Q61143 whole entry, looked up): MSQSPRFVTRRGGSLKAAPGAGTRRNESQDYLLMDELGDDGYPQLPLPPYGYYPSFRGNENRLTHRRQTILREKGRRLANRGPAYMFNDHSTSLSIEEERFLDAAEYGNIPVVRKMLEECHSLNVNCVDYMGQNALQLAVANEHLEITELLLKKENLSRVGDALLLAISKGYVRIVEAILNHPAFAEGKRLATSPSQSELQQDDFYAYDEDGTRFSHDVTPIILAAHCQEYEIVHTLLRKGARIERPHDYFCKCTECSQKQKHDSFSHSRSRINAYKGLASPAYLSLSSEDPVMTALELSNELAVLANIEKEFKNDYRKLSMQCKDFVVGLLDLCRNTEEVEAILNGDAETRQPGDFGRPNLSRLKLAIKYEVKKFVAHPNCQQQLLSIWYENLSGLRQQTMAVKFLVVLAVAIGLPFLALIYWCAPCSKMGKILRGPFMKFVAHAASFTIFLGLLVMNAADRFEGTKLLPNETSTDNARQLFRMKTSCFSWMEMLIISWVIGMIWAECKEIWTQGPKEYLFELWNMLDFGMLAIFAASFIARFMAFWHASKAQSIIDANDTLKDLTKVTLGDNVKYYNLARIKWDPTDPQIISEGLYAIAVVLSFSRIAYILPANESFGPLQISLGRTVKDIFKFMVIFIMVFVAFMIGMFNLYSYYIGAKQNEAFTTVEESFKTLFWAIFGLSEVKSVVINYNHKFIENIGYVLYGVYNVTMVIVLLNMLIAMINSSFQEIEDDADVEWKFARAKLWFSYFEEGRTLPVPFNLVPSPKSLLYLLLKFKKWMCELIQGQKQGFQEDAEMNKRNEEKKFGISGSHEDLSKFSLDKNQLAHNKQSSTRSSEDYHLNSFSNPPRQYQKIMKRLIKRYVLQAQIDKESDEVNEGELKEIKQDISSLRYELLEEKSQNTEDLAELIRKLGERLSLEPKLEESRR

For assay [11] the target is unchanged. As to the kind of experiment: activation of mouse TRPC6 channel, confirmation, selectivity assay for TRPC4 activator project, cell-based, HEK293, membrane potential dye, duplicate (AID 434950;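 active = membrane potential signal rise above negative control mean plus 3 SD in both duplicates, also active in the earlier TRPC4 screen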). Conditions: HEK293 TRPC6, membrane potential fluorescence, at 10 µM; active compounds read high.
For assay [12] the target is unchanged. In words: TRPC6 potentiation by TRPC4 potentiator hits, confirmation, selectivity assay for TRPC4 potentiator project, HEK293 cells, membrane potential dye, duplicate (AID 434952;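 active = compound raising the membrane signal above positive-control mean plus 3 SD in both repeats, and a primary screen hit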). Conditions: HEK293 TRPC6, membrane potential dye fluorescence, at 10 µM, maximal acetylcholine added after compound; active compounds read high.
Assay [13] concerns the target Short transient receptor potential channel 4 (Mus musculus) (UniProt Q9QUQ5). As to the kind of experiment: calcium flux activators in TRPC4/5HT1a cells, counter-screen for TRPC4 activator project, cell-based, second counter screen, HEK293 TRPC4/5HT1a, Fluo-4 (AID 434977). The following applies: Fluo-4 calcium flux, at 10 µM; active compounds read high.
Assay [14] in a line: calcium flux inhibitors in TRPC4/5HT1a cells, confirmation, counter-screen for TRPC4 inhibitor project, cell-based, second counter screen, HEK293 TRPC4/5HT1a, Fluo-4 (AID 434978;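 active = primary screen active whose calcium signal fell more than 3 SD beyond the full-serotonin control mean in both duplicate plates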;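 also: serotonin given first at submaximal then at maximal dose after compound preincubation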). Conditions: Fluo-4 calcium flux, at 10 µM, serotonin added to trigger calcium flux; active compounds read high.
Assay [15] relates to TRPC4 (mouse), co-expressed with 5HT1a in HEK293. As to the kind of experiment: calcium flux potentiators in TRPC4/5HT1a cells, confirmation, counter-screen for TRPC4 potentiator project, cell-based, second counter screen, HEK293 TRPC4/5HT1a, Fluo-4 (AID 434979;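 active = signal rise over 3 SD above mean of control wells given weak agonist, in both repeats and first screen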). Conditions: Fluo-4 calcium flux, at 10 µM, serotonin added at its EC20 dose; active compounds read high.
Assay [16] is described as follows: calcium flux activation in mu-opioid HEK293 cells, confirmation, counter-screen for TRPC4 activator project, cell-based, HEK293 mu-opioid receptor line (AID 449723;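 active = hit in primary screen, with calcium signal over 5 SD above buffer well mean in both duplicates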;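 also: counter screen cells carry the mu-opioid receptor alone and lack TRPC4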). Conditions: Fluo-4 calcium fluorescence, at 10 µM; active compounds read high.
A short description of assay [17]: calcium flux enhancement in mu-opioid HEK293 cells, confirmation, counter-screen for TRPC4 allosteric potentiator project, cell-based, HEK293 mu-opioid receptor line (AID 449724;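 active = calcium signal rise more than 3 SD above the low-dose agonist control mean, in both duplicate plates and the primary screen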;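 also: HEK293 cells carrying mu-opioid receptor only with no TRPC4 channel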). Conditions: Fluo-4 calcium flux, at 10 µM, compound added before EC20 DAMGO stimulus; active compounds read high.

Turning to `COc1cc(/C=C2\C(=O)ON=C2c2ccccc2)cc(Cl)c1O`, the outcome in assay [1], in assay [2], in [3], in assay [4], in [6] and in [7] was inactive. The outcome in assay [8], in assay [9], in assay [10], in assay [11], in [12] and in assay [13] was inactive. Moreover, the result in assay [14], in assay [15], in assay [16] and in assay [17] was inactive. Further, in assay [5], the inhibition was 76% (active).

Turning to `Cc1cc(Nc2ccc3c(c2)OCCO3)c2cccc(C)c2n1`, the outcome in [1], in assay [2], in [3], in assay [4], in assay [5] and in [6] was inactive. The result in assay [7], in assay [8], in assay [9], in assay [10], in [11] and in assay [12] was inactive. Further, the result in [13], in [14], in [15], in [16] and in assay [17] was inactive.

Consider `CCOc1cc2[nH]c(=S)n(C3CC3)c(=O)c2cc1OCC`, for which the outcome in [1], in assay [2], in assay [3], in [4], in [5] and in assay [6] was inactive. Moreover, the result in assay [7], in [8], in [9], in assay [10], in assay [11] and in assay [12] was inactive. Besides, the result in assay [13], in [14], in assay [15], in assay [16] and in assay [17] was inactive.

Turning to `Cc1cc2oc(C(=O)N(Cc3cccs3)C3CCS(=O)(=O)C3)cc(=O)c2cc1Cl` (stereo not drawn), the result in assay [1], in assay [2], in assay [3], in assay [5], in [6] and in [7] was inactive. Also, the outcome in assay [8], in [9], in assay [10], in assay [11], in assay [12] and in [13] was inactive. The outcome in assay [14], in assay [16] and in assay [17] was inactive. The potentiation in assay [4] was 40% (active); in [15] it was 66.3% (active).

In the case of `COCCNC(=O)/C(C#N)=C/c1cc(C(C)C)c(OC)cc1C`, the result in assay [1], in assay [2], in assay [3], in [5], in [6] and in [7] was inactive. The result in assay [8], in [9], in assay [10], in assay [11], in assay [12] and in [13] was inactive. Further, the result in [14], in assay [16] and in assay [17] was inactive. The potentiation in assay [4] is 14% (active); in assay [15], 20.4% (active).

For `c1ccc(Cc2nc3ccccc3n2Cc2ccccc2)cc1`, the result in [1], in assay [2], in assay [3], in assay [4], in assay [5] and in assay [6] was inactive. Moreover, the result in assay [7], in [8], in assay [9], in assay [10], in assay [11] and in assay [12] was inactive. Moreover, the result in assay [13], in [14], in assay [15], in [16] and in assay [17] was inactive.

For `COc1cc(C2c3c(-c4ccccc4)n[nH]c3C(=O)N2c2ccccc2)ccc1O` (stereo not drawn), the outcome in assay [1], in [2], in [3], in [5], in assay [6] and in assay [7] was inactive. In addition, the outcome in assay [8], in [9], in assay [10], in assay [11], in assay [12] and in assay [13] was inactive. In addition, the result in [14], in [16] and in assay [17] was inactive. The potentiation is 16% (active) in assay [4] and 17% (active) in assay [15].

For the molecule `O=C(Nc1cccc(C(F)(F)F)c1)c1cccc(NS(=O)(=O)c2ccc(O)c(C(=O)O)c2)c1`, the outcome in [1], in assay [2], in [3], in assay [4], in [5] and in [6] was inactive. Moreover, the result in [7], in assay [8], in assay [9], in assay [10], in [11] and in [12] was inactive. Besides, the outcome in assay [13], in [14], in assay [15], in [16] and in assay [17] was inactive.

For `c1cnc(N2CCN(c3cnccn3)CC2)nc1`, the result in assay [1], in assay [2], in assay [3], in assay [4], in assay [5] and in assay [6] was inactive. Also, the result in [7], in assay [8], in [9], in assay [10], in [11] and in [12] was inactive. The outcome in assay [13], in [14], in assay [15], in assay [16] and in assay [17] was inactive.

In the case of `COc1ccc2c(c1)c1ncn(CCN3CCCC3)c(=O)c1n2C`, the result in assay [1], in assay [2], in assay [4], in assay [5], in assay [6] and in assay [7] was inactive. In addition, the outcome in assay [8], in assay [9], in assay [10], in assay [11], in assay [12] and in assay [13] was inactive. Further, the outcome in assay [14], in assay [16] and in [17] was inactive. The potentiation in assay [3] is 13% (active); in assay [15], 12.8% (active).

Take `CCOC(=O)c1cc(=O)n(Cc2ccccc2C)c2ccccc12`: the outcome in assay [1], in assay [2], in assay [3], in [5], in assay [6] and in assay [7] was inactive. Further, the outcome in assay [8], in [9], in [10], in assay [11], in [12] and in assay [13] was inactive. In addition, the result in assay [14], in [16] and in assay [17] was inactive. Besides, the figures for the potentiation in assay [4] and in assay [15] were 74% (active) and 48.4% (active), respectively.

Take `COc1ccc(F)cc1C(=O)C1CCCN(Cc2cccn2-c2ccccn2)C1` (stereo not drawn): the outcome in assay [1], in assay [2], in [3], in [4], in assay [5] and in [6] was inactive. Besides, the result in [7], in assay [8], in [9], in [10], in assay [11] and in assay [12] was inactive. Besides, the result in [13], in assay [14], in [15], in assay [16] and in assay [17] was inactive.

On to `CN1CCN(Cc2cccc(Oc3ccc(Cl)cc3)c2)CC1`, for which the outcome in assay [1], in [2], in assay [4], in assay [5], in assay [6] and in [7] was inactive. For the same molecule, the outcome in assay [8], in assay [9], in [10], in assay [11], in assay [12] and in assay [13] was inactive. Moreover, the result in assay [14], in [16] and in [17] was inactive. Also, the potentiation in assay [3] is 22% (active); in [15], 15.1% (active).

In the case of `Cc1ccc(Cn2c(=N)c(C(=O)NCC3CCCO3)cc3c(=O)n4ccccc4nc32)cc1` (stereo not drawn), the result in assay [1], in assay [2], in assay [3], in assay [5], in [6] and in assay [7] was inactive. For the same molecule, the outcome in [8], in assay [9], in [10], in assay [11], in assay [12] and in assay [13] was inactive. Besides, the outcome in [14], in assay [16] and in assay [17] was inactive. Moreover, the values for the potentiation in assay [4] and in assay [15] were 47% (active) and 19.2% (active), respectively.
